Among the data in PubChem BioAssay (NCI) are growth values, retold here.

Molecules are shown by their SMILES. The panel holds about 83,000 compounds, 20% with a hit somewhere; the sample as a whole holds those more often.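 Percent growth is the endpoint: 0 to 100 indicates growth inhibition (40 means 60% inhibition), 0 means no net growth, and negative values indicate cell death.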 Values without a mark were called inactive. Calls of active or inactive are those of the source. The calls were made as follows: active = growth percent below 10; inactive = the rest.

One test has as its system CAKI-1 renal. Kind of test: NCI-60 one-dose screen, 48 h (100 = growth as untreated, 0 = no growth, -100 = all killed). The note with it: 10 µM.
Turning to `C=C(C(=O)c1ccccc1)C(NC(C)(C)C)c1ccccc1` (stereo not drawn), the growth is 6.9% (active).

With `O=c1c2ccccc2nc(SCCN2CCCCC2)n1CCc1ccccc1`, the growth is 73.9%.

As for `N=c1c2c(-c3ccccc3)c(-c3ccccc3)n(Cc3ccccc3)c2ncn1CCCO`, the growth is 13.9%.

As to `COc1cc(/C=C2\Oc3cc(OCC(=O)c4ccccc4)ccc3C2=O)cc(OC)c1OC`, the growth was 119%.

As to `Cc1ccc(NC(=O)CSc2nc3ccccc3c(=O)n2CCc2ccccc2)c(C(=O)O)c1`, the growth is 81.5%.

`O=C(Nc1nc2ccc(F)cc2s1)c1cc(-c2ccc(F)cc2)n2nc(-c3ccccc3)cc2n1`: the growth was 85.6%.

In the case of `CN1CCCNc2c(c(=O)c2=O)NCCCN(C)CCCNc2c(c(=O)c2=O)NCCCN(C)CCCNc2c(c(=O)c2=O)NCCCN(C)CCCNc2c(c(=O)c2=O)NCCCN(C)CCCNc2c(c(=O)c2=O)NCCCN(C)CCCNc2c(c(=O)c2=O)NCCCN(C)CCCNc2c(c(=O)c2=O)NCCC1`, the growth is 54.1%.

Turning to `CCN1CCC2(CC1)OC(c1ccccc1)C(c1ccccc1)O2` (stereo not drawn), the growth is 111%.

For the compound `O=C(O)c1ccc(Cl)cc1Nc1ccc(F)cc1`, the growth was 29.1%.

For `CCCCCC(=O)c1ccc(OCCCN2CCN(C(=O)OCC)CC2)cc1`, the growth was 95.2%.

For the compound `COc1ccc(NC(=O)CSc2nc3ccccc3c(=O)n2CCc2ccccc2)cc1`, the growth was 87.5%.

Consider `COc1ccc(-c2nnc(-c3c(-c4ccccc4)nc4ncccn34)o2)cc1OC`, for which the growth was 103%.

With `COc1ccc2nc3cc(Cl)ccc3c(NCCNCC(C)O)c2c1` (stereo not drawn), the growth is 47.6%.

For `CC(C)(C)NC/C(=C\c1ccccc1)C(=O)c1ccccc1`, the growth was -7.54% (active).

Take `COc1ccc(-c2ccc3cc(C(=O)Nc4ccc(O)c(C(=O)/C=C/c5cc(OC)c(OC)c(OC)c5)c4)ccc3c2)cc1`: the growth is 86.6%.

For the compound `CCCCN(CCCC)c1cc(C(=O)CCCCCN)c2ccccc2n1`, the growth is -45.4% (active).

With `COc1ccc(NC(=O)Cc2nc3nc4sc(C)c(C)c4c(=O)n3[nH]2)cc1`, the growth was 98%.

With `COc1cc(-c2nc(-c3nnc(-c4ccc(F)c(Cl)c4)o3)c3ccccn23)cc(OC)c1OC`, the growth was 58%.

As to `NC(=O)SCC(=O)Nc1ccc(S(N)(=O)=O)cc1`, the growth is 104%.

Regarding `Nc1nccc(Nc2ccccc2)n1`, the growth was 118%.

For the compound `Oc1[nH]c2cc(Cl)ccc2c1/C=c1/ccc2c(c1)N=C(c1cc(F)cc(F)c1)N=2`, the growth was 17.1%.

`c1ccc2c(c1)oc1c3cccnc3ccc21`: the growth is 84.1%.

For the compound `COc1ccc2c(c1)sc1nc(-c3ccccc3)c(-c3ccsc3)n12`, the growth is 27.9%.

As to `CSc1cc(SC)ncn1`, the growth is 106%.

For `COc1ccc2c(c1)sc1nc(-c3ccccc3)c(-c3ccc(O)c(OC)c3)n12`, the growth was 77.5%.

For `CCCCCCCCCCCCCC[n+]1ccc(C(N)=O)cc1`, the growth was 15.6%.

For the compound `CN1c2ccccc2[C@]2(Cc3ccccc3)Cc3ccccc3N[C@H]12`, the growth was 112%.

As for `CCN(CC)CCSCCCNc1c2ccc(Cl)cc2nc2ccc(OC)cc12`, the growth is -22.8% (active).

On to `CC(=O)c1cc(Br)ccc1O`, for which the growth is 111%.

Regarding `COc1ccc(-c2nc3sccn3c2-c2nc3c([nH]2)C(=O)c2ccccc2C3=O)cc1`, the growth is 84.7%.

`N=C1c2nc3n(c2C(=O)c2nc4n(c21)CCCC4)CCCC3`: the growth was 88.8%.

Regarding `COc1ccc(-c2nc3ccccn3c2-c2nnc(-c3cc(OC)c(OC)c(OC)c3)o2)cc1`, the growth is 80.1%.

For the compound `CCN(CC)CCOc1nc2ccc(OC)cc2c2c1-c1ccc(OC)cc1C2=O`, the growth was -4.67% (active).

Take `CCCCCCCCN(CCCCCCCC)CCCCCCCCCN1CCCc2cc(OC)ccc21`: the growth is 99.3%.

Turning to `COc1ccc2c(c1)C(=O)c1c-2c(OCCN(C)C)nc2cc(OC)c(OC)cc12`, the growth is 81%.

`COc1ccc(/C(=C2\O[C@@H]([C@H]3COC(C)(C)O3)[C@H]3OC(C)(C)O[C@@H]23)c2cc(OC)c(OC)c(OC)c2)cc1O`: the growth was 93%.

For `Nc1ccn(C2CC(O)C(CO)O2)c(=O)n1` (stereo not drawn), the growth is 99.4%.

`CC(C)=CCc1ccc(O)c(=O)cc1C(C)C`: the growth is -8.29% (active).

With `COc1cc(NC(=O)CSc2nc3ccccc3c(=O)n2CCc2ccccc2)cc(OC)c1OC`, the growth is 45.4%.

For another test, the system named is A498 renal. The test is described as above. The note with it: 10 µM.
Regarding `C=C(C(=O)c1ccccc1)C(NC(C)(C)C)c1ccccc1` (stereo not drawn), the growth was 94.1%.

Take `O=c1c2ccccc2nc(SCCN2CCCCC2)n1CCc1ccccc1`: the growth is 83.1%.

As to `N=c1c2c(-c3ccccc3)c(-c3ccccc3)n(Cc3ccccc3)c2ncn1CCCO`, the growth was 17.6%.

As for `COc1cc(/C=C2\Oc3cc(OCC(=O)c4ccccc4)ccc3C2=O)cc(OC)c1OC`, the growth is 105%.

On to `Cc1ccc(NC(=O)CSc2nc3ccccc3c(=O)n2CCc2ccccc2)c(C(=O)O)c1`, for which the growth was 87%.

For the compound `O=C(Nc1nc2ccc(F)cc2s1)c1cc(-c2ccc(F)cc2)n2nc(-c3ccccc3)cc2n1`, the growth is 124%.

Take `CN1CCCNc2c(c(=O)c2=O)NCCCN(C)CCCNc2c(c(=O)c2=O)NCCCN(C)CCCNc2c(c(=O)c2=O)NCCCN(C)CCCNc2c(c(=O)c2=O)NCCCN(C)CCCNc2c(c(=O)c2=O)NCCCN(C)CCCNc2c(c(=O)c2=O)NCCCN(C)CCCNc2c(c(=O)c2=O)NCCC1`: the growth was 72.5%.

In the case of `CCN1CCC2(CC1)OC(c1ccccc1)C(c1ccccc1)O2` (stereo not drawn), the growth is 98.9%.

As to `O=C(O)c1ccc(Cl)cc1Nc1ccc(F)cc1`, the growth was 83.7%.

Turning to `CCCCCC(=O)c1ccc(OCCCN2CCN(C(=O)OCC)CC2)cc1`, the growth is 95.5%.

For the compound `COc1ccc(NC(=O)CSc2nc3ccccc3c(=O)n2CCc2ccccc2)cc1`, the growth was 101%.

On to `COc1ccc(-c2nnc(-c3c(-c4ccccc4)nc4ncccn34)o2)cc1OC`, for which the growth was 117%.

On to `COc1ccc2nc3cc(Cl)ccc3c(NCCNCC(C)O)c2c1` (stereo not drawn), for which the growth was 37%.

Turning to `CC(C)(C)NC/C(=C\c1ccccc1)C(=O)c1ccccc1`, the growth was 64.4%.

For the compound `COc1ccc(-c2ccc3cc(C(=O)Nc4ccc(O)c(C(=O)/C=C/c5cc(OC)c(OC)c(OC)c5)c4)ccc3c2)cc1`, the growth is 91.2%.

Take `CCCCN(CCCC)c1cc(C(=O)CCCCCN)c2ccccc2n1`: the growth is 72.6%.

Take `COc1ccc(NC(=O)Cc2nc3nc4sc(C)c(C)c4c(=O)n3[nH]2)cc1`: the growth is 122%.

In the case of `COc1cc(-c2nc(-c3nnc(-c4ccc(F)c(Cl)c4)o3)c3ccccn23)cc(OC)c1OC`, the growth was 40.6%.

Regarding `NC(=O)SCC(=O)Nc1ccc(S(N)(=O)=O)cc1`, the growth is 100%.

Regarding `Nc1nccc(Nc2ccccc2)n1`, the growth is 97.3%.

On to `Oc1[nH]c2cc(Cl)ccc2c1/C=c1/ccc2c(c1)N=C(c1cc(F)cc(F)c1)N=2`, for which the growth is 0.502% (active).

Consider `c1ccc2c(c1)oc1c3cccnc3ccc21`, for which the growth is 87.2%.

Take `COc1ccc2c(c1)sc1nc(-c3ccccc3)c(-c3ccsc3)n12`: the growth was -7.5% (active).

Turning to `CSc1cc(SC)ncn1`, the growth was 98.8%.

Take `COc1ccc2c(c1)sc1nc(-c3ccccc3)c(-c3ccc(O)c(OC)c3)n12`: the growth was 76.6%.

As to `CCCCCCCCCCCCCC[n+]1ccc(C(N)=O)cc1`, the growth was 52.3%.

Turning to `CN1c2ccccc2[C@]2(Cc3ccccc3)Cc3ccccc3N[C@H]12`, the growth was 113%.

As to `CCN(CC)CCSCCCNc1c2ccc(Cl)cc2nc2ccc(OC)cc12`, the growth is -77.7% (active).

As to `CC(=O)c1cc(Br)ccc1O`, the growth is 106%.

For `COc1ccc(-c2nc3sccn3c2-c2nc3c([nH]2)C(=O)c2ccccc2C3=O)cc1`, the growth is 49.7%.

On to `N=C1c2nc3n(c2C(=O)c2nc4n(c21)CCCC4)CCCC3`, for which the growth was 52.1%.

As for `COc1ccc(-c2nc3ccccn3c2-c2nnc(-c3cc(OC)c(OC)c(OC)c3)o2)cc1`, the growth is 48.2%.

As for `CCN(CC)CCOc1nc2ccc(OC)cc2c2c1-c1ccc(OC)cc1C2=O`, the growth is 25.4%.

For `CCCCCCCCN(CCCCCCCC)CCCCCCCCCN1CCCc2cc(OC)ccc21`, the growth was 96%.

As for `COc1ccc2c(c1)C(=O)c1c-2c(OCCN(C)C)nc2cc(OC)c(OC)cc12`, the growth is 102%.

Take `COc1ccc(/C(=C2\O[C@@H]([C@H]3COC(C)(C)O3)[C@H]3OC(C)(C)O[C@@H]23)c2cc(OC)c(OC)c(OC)c2)cc1O`: the growth is 63.3%.

As to `Nc1ccn(C2CC(O)C(CO)O2)c(=O)n1` (stereo not drawn), the growth was 124%.

As for `CC(C)=CCc1ccc(O)c(=O)cc1C(C)C`, the growth is 52.6%.

Regarding `COc1cc(NC(=O)CSc2nc3ccccc3c(=O)n2CCc2ccccc2)cc(OC)c1OC`, the growth is -21.8% (active).
